For 12 molecules, nuclei count, normalised and p53-positive nuclei, normalised results are on record in PubChem BioAssay AID1508601 (ICCB-Longwood Screening Facility, Harvard Medical School, 2020).

Experiment [1] can be described thus: nuclear p53 accumulation, HPV+ cells – imaging, p53-positive nuclei imaging, 24 h, 48 h (AID 1508601). The settings on record: 24/48 h.
The target in experiment [2] is Cellular tumor antigen p53 (Homo sapiens) (UniProt P04637). The description is as above. The settings on record: 24/48 h, stronger effect = higher value.
Where [3] appears, read: measured here: cell number at 24 h, Library stock concentration: 10 mM.
Setting [4] is: measured here: cell number at 48 h, Library stock concentration: 10 mM.
The mark [5] stands for this setting: Library stock concentration: 10 mM.
Where [6] appears, read: measured here: p53 positive nuclei at 24 h, Library stock concentration: 10 mM.
[7] abbreviates: measured here: cell number at 24 h, Library stock concentration: 80 uM.
Where [8] appears, read: measured here: cell number at 24 h, Library stock concentration: 400 uM.
[9] abbreviates: measured here: cell number at 24 h, Library stock concentration: 2 mM.
[10] abbreviates: measured here: cell number at 24 h, Library stock concentration: 3.33 mM.
Setting [11] is: measured here: cell number at 48 h, Library stock concentration: 80 uM.
Setting [12] is: measured here: cell number at 48 h, Library stock concentration: 400 uM.
[13] abbreviates: measured here: cell number at 48 h, Library stock concentration: 2 mM.
Setting [14] is: measured here: cell number at 48 h, Library stock concentration: 3.33 mM.
[15] abbreviates: Library stock concentration: 80 uM.
Where [16] appears, read: Library stock concentration: 400 uM.
Where [17] appears, read: Library stock concentration: 2 mM.
The mark [18] stands for this setting: Library stock concentration: 3.33 mM.
The mark [19] stands for this setting: measured here: p53 positive nuclei at 24 h, Library stock concentration: 80 uM.
Setting [20] is: measured here: p53 positive nuclei at 24 h, Library stock concentration: 400 uM.
Setting [21] is: measured here: p53 positive nuclei at 24 h, Library stock concentration: 2 mM.
[22] abbreviates: measured here: p53 positive nuclei at 24 h, Library stock concentration: 3.33 mM.
The mark [23] stands for this setting: measured here: cell number at 24 h, concentration not given here.
Where [24] appears, read: measured here: cell number at 48 h, concentration not given here.
Setting [25] is: measured here: p53 positive nuclei at 24 h, concentration not given here.

Several values for one entry are separate records, joined by “and”; a condition that tells them apart may be missing. Equal values may be shown once. About 85 (1%) of roughly 5,700 compounds were called active. Rule as the data show it: active = p53-positive nuclei above about 36% (passing the limit was not always enough); inactive = the rest. Many of the other results were omitted from the sample, so actives are more common in it than they were.

Chain of Cellular tumor antigen p53 (Homo sapiens) (P04637 whole entry, looked up): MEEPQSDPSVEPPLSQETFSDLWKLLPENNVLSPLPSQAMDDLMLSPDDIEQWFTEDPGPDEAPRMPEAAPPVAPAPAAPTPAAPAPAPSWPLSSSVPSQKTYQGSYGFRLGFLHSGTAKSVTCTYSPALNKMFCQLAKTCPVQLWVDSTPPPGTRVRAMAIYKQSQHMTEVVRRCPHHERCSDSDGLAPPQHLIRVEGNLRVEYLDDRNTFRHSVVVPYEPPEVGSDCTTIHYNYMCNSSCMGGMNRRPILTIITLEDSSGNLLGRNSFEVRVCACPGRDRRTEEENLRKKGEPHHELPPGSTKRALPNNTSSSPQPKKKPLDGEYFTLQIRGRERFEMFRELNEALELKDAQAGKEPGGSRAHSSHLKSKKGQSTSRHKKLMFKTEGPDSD

Take `C#CCOc1ccc2c(c1)c(-c1ccc(C(C)C)cc1)nc(=O)n2C(C)C`: the nuclei count, normalised in experiment [1] (measured here: cell number at 24 h, Library stock concentration: 46 uM) was 104%; in experiment [1] (measured here: cell number at 24 h, Library stock concentration: 278 uM) it was 110%; in experiment [1] (measured here: cell number at 24 h, Library stock concentration: 1.67 mM), 104%; in experiment [1] (setting [3]), 112%; in experiment [1] (measured here: cell number at 48 h, Library stock concentration: 46 uM), 101%; in experiment [1] (measured here: cell number at 48 h, Library stock concentration: 278 uM), 101%. The nuclei count, normalised came to 97.6% in experiment [1] (measured here: cell number at 48 h, Library stock concentration: 1.67 mM) and 101% in experiment [1] (setting [4]). Also, the p53-positive nuclei, normalised in experiment [2] (Library stock concentration: 46 uM) is -0.166% (inactive); in experiment [2] (Library stock concentration: 278 uM), 0.0283% (inactive); in experiment [2] (Library stock concentration: 1.67 mM), 0.0841% (inactive); in experiment [2] (setting [5]), -0.00718% (inactive); in experiment [2] (measured here: p53 positive nuclei at 24 h, Library stock concentration: 46 uM) it was -0.153%; in experiment [2] (measured here: p53 positive nuclei at 24 h, Library stock concentration: 278 uM), -0.218%. The p53-positive nuclei, normalised was -0.0911% in experiment [2] (measured here: p53 positive nuclei at 24 h, Library stock concentration: 1.67 mM) and -0.218% in experiment [2] (setting [6]).

In the case of `O=C(O)C=Cc1ccc(Cn2ccnc2)cc1`, the nuclei count, normalised is 111% in experiment [1] (setting [7]); 104% in experiment [1] (setting [8]); 103% in experiment [1] (setting [9]); 103% and 107% in experiment [1] (setting [10]); 108% in experiment [1] (setting [3]); 108% in experiment [1] (setting [11]). For the same molecule, the nuclei count, normalised in experiment [1] (setting [12]) was 104%; in experiment [1] (setting [13]) it was 103%; in experiment [1] (setting [14]) it was 110% and 99.3%; in experiment [1] (setting [4]), 103%. Moreover, the p53-positive nuclei, normalised in experiment [2] (setting [15]) is 0.0181% (inactive); in experiment [2] (setting [16]), 0.0683% (inactive); in experiment [2] (setting [17]), 0.0233% (inactive); in experiment [2] (setting [18]), -0.0503% (inactive) and -0.0965% (inactive); in experiment [2] (setting [5]), -0.178% (inactive); in experiment [2] (setting [19]), 0.0685%. In addition, the p53-positive nuclei, normalised in experiment [2] (setting [20]) is 0.0107%; in experiment [2] (setting [21]) it was 0.0098%; in experiment [2] (setting [22]) it was -0.252% and -0.232%; in experiment [2] (setting [6]), -0.12%.

Take `CCCCCCCCNC(=O)Cc1c(C)n(C(=O)c2ccc(Cl)cc2)c2ccc(OC)cc12`: the figures for the nuclei count, normalised in experiment [1] (setting [23]) and in experiment [1] (setting [24]) were 104% and 112%, respectively. The p53-positive nuclei, normalised in experiment [2] (concentration not given here) is 0.0988% (inactive); in experiment [2] (setting [25]) it was -0.0319%.

Regarding `O=C1CCCc2occ(C(=O)N3CCc4[nH]nc(C5CCC5)c4C3)c21`, the nuclei count, normalised in experiment [1] (setting [23]) is 110%; in experiment [1] (setting [24]) it was 114%. Moreover, the p53-positive nuclei, normalised in experiment [2] (concentration not given here) is -0.00738% (inactive); in experiment [2] (setting [25]) it was -0.086%.

For the molecule `OCCCCCNc1nccc(-c2cnn(-c3ccc(F)cc3)c2)n1`, the nuclei count, normalised in experiment [1] (setting [23]) and in experiment [1] (setting [24]) was 103% each time. The figures for the p53-positive nuclei, normalised in experiment [2] (concentration not given here) and in experiment [2] (setting [25]) were -0.0141% (inactive) and 0.508%, respectively.

In the case of `OCCCNc1cc(-c2ccnc(Nc3cccc(Cl)c3)n2)ccn1`, the nuclei count, normalised came out at 46% in experiment [1] (setting [7]); 37.5% in experiment [1] (setting [8]); 37% in experiment [1] (setting [9]); 36.9% in experiment [1] (setting [3]); 28.8% in experiment [1] (setting [11]); 20.8% in experiment [1] (setting [12]). Further, the nuclei count, normalised in experiment [1] (setting [13]) was found to be 22.2%; in experiment [1] (setting [4]) it was 23.8%. The p53-positive nuclei, normalised was 75.9% (active) in experiment [2] (setting [15]); 41.8% (inactive) in experiment [2] (setting [16]); 16.5% (inactive) in experiment [2] (setting [17]); 8.11% (inactive) in experiment [2] (setting [5]); 23.9% in experiment [2] (setting [19]); 2.63% in experiment [2] (setting [20]). The p53-positive nuclei, normalised is 2.24% in experiment [2] (setting [21]) and 1.34% in experiment [2] (setting [6]).

For `OCCCCCNc1nccc(-c2cnn(-c3ccccc3F)c2)n1`, the nuclei count, normalised in experiment [1] (setting [23]) came to 112%; in experiment [1] (setting [24]) it was 73.8%. The p53-positive nuclei, normalised in experiment [2] (concentration not given here) is 0.562% (inactive); in experiment [2] (setting [25]), -0.0884%.

Turning to `NC(=Nc1ccc(F)cc1)NO`, the nuclei count, normalised in experiment [1] (setting [23]) amounted to 101%; in experiment [1] (setting [24]), 95.3%. The values for the p53-positive nuclei, normalised in experiment [2] (concentration not given here) and in experiment [2] (setting [25]) were 0.0683% (inactive) and -0.0286%, respectively.

As to `O=C(C=Cn1cnc(-c2cc(C(F)(F)F)cc(C(F)(F)F)c2)n1)N1CC(F)(F)C1`, the nuclei count, normalised in experiment [1] (setting [10]) was determined as 66.2%; in experiment [1] (setting [14]), 53%. In addition, the p53-positive nuclei, normalised is 0.0748% (inactive) in experiment [2] (setting [18]) and -0.238% in experiment [2] (setting [22]).

Consider `O=C(O)CCC/C=C\C[C@H]1C(=O)C[C@@H](O)[C@@H]1/C=C/[C@@H](O)CCc1ccccc1`, for which the results for the nuclei count, normalised in experiment [1] (setting [23]) and in experiment [1] (setting [24]) were 102% and 107%, respectively. The figures for the p53-positive nuclei, normalised in experiment [2] (concentration not given here) and in experiment [2] (setting [25]) were 0.0806% (inactive) and 0.0378%, respectively.

Regarding `Cc1nn(C)cc1-c1ccnc(N2CCCC(c3nc4c(C)cccc4[nH]3)C2)n1` (stereo not drawn), the results for the nuclei count, normalised in experiment [1] (setting [23]) and in experiment [1] (setting [24]) were 103% and 106%, respectively. Moreover, the values for the p53-positive nuclei, normalised in experiment [2] (concentration not given here) and in experiment [2] (setting [25]) were -0.267% (inactive) and -0.151%, respectively.

For the molecule `CC1(C)S[C@@H]2C(NC(=O)C(C(=O)O)c3ccccc3)C(=O)N2C1C(=O)O` (stereo partly drawn), the nuclei count, normalised amounted to 119% in experiment [1] (setting [10]) and 111% in experiment [1] (setting [14]). Besides, the p53-positive nuclei, normalised in experiment [2] (setting [18]) was -0.208% (inactive); in experiment [2] (setting [22]) it was -0.327%.
